High-throughput results from PubChem BioAssay.
Only some compounds are listed: those with a hit (about 4.6% of all), similar ones and a draw of the others.
Vaccinia Venus: qHTS for Stage-Specific Inhibitors of Vaccinia Orthopoxvirus: Venus Reporter Primary qHTS; Vaccinia virus Venus reporter expression, fluorescence; Potency, µM (doses to about 36.5 µM), inactives show at the highest dose activity change, negative = inhibition, usual class: inhibitors; 0.46% of 330,000 active; AID 720580, 2013; calls by dose curve; tested in A549 cells; note: nearly all actives have a fitted effect of over 30% in size
Marburg entry inh: qHTS for inhibitors of binding or entry into cells for Marburg Virus | Marburg virus pseudotyped entry inhibition, cell reporter | Potency, µM (titrated, usually from 37.8 µM), inactives show at the top dose activity change, negative = inhibition, most hits filed as inhibitors | 1.8% of 300,000 active | AID 540276, 2011; calls by dose curve; tested in HEK293 cells
VACV mCherry inh: qHTS for Stage-Specific Inhibitors of Vaccinia Orthopoxvirus: mCherry Reporter Primary qHTS. Vaccinia virus mCherry reporter infection, fluorescence. Potency, µM (highest dose often 36.5 µM), for inactives: at the highest dose activity change, negative = inhibition, most hits filed as inhibitors. 0.63% of 310,000 active. AID 720579, 2013; calls by dose curve; tested in A549 cells; note: nearly all actives have a fitted effect of over 35% in size
LASV entry inh: qHTS for Inhibitors of binding or entry into cells for Lassa Virus | Potency, µM (highest dose often 37.9 µM), for the others: at the highest dose activity change, negative = inhibition, actives largely listed as inhibitors | AID 540256, 2011 | 1.2% of 300,000 active | Lassa virus pseudotype entry inhibition, cell reporter; calls by dose curve; tested in HEK293 cells; note: nearly all actives have a fitted effect of over 50% in size
HCV inh: qHTS Assay for Inhibitors of Hepatitis C Virus (HCV). Huh7.5.1 HCVcc-Cre infection, luciferase reporter, 44 h. Potency, µM (highest dose often 41.8 µM), for the others: at the top dose activity change, negative = inhibition, most hits filed as inhibitors. 3.4% of 340,000 active; active = well fitted inhibition curve with a large enough effect; inconclusive = small, poorly fitted or top-dose-only effect, or another doubt; inactive = no such curve, though single readings can be large or run the other way
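Antiviral activity was scored by luciferase reporter output from cells infected with HCVcc-Cre (~0.5 moi) in presence of compound, 44 h infection period, cells seeded 1,000/well 4 h prior.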
* hit, by the source's call; i = inactive; ? = inconclusive; · = no result shown; [ ] = dose if it differs, or a comment. % is set by controls: 0 for no effect and ±100 for the full control effect; potency is the fitted concentration of half-maximal effect.

SMILES	Vaccinia Venus	Marburg entry inh	VACV mCherry inh	LASV entry inh	HCV inh
CCOC(=O)c1cc(S(=O)(=O)NCc2cccc(Cl)c2)[nH]n1	-6.3%	·	-10.4%	-3.4%[46.1 µM]	·
O=C(c1cc(-c2ccncc2)nc2ccccc12)N1CCN(c2ccccn2)CC1	·	?	·	-7.3%	-11.3%
OC1(CNCc2cn[nH]c2-c2cc3ccccc3o2)CCCCC1	-7.4%	7.94µM*	-4.9%	-29.9%	?
COc1ccc(OC)c(/C=C2\Cc3ccccc3C2=O)c1	-9.1%	·	-25.4%	·	·
COc1cc(-c2cc(C(=O)Nc3c(Cl)cc(Cl)cc3Cl)c3ccccc3n2)cc(OC)c1OC	-14.1%	?	i	?	10µM*
CSc1ccc(CN2CCN(C(=O)CC(C)C)CC2)cc1	-11.8%	?	i	0.0%[46.1 µM]	11.2µM*
Cc1ccc(C(=O)c2c(C)oc3c2C(=O)C(=O)c2ccccc2-3)cc1	?	7.94µM*	·	7.08µM*	7.08µM*
COc1cccc(/C=N/NC(=O)CNC(=O)C(c2ccccc2)c2ccccc2)c1O	?	?	3.55µM*	10µM*	?
O=C(OCc1ccccc1F)c1cnc(Cl)c(Cl)c1	-6.2%	-17.8%[46.1 µM]	i	-2.7%[46.1 µM]	-11.0%
CC1(C)CC(=O)c2cc(C(=O)Nc3cccc4ccccc34)c(=O)[nH]c2C1	-22.1%	·	-19.0%	·	·
Cc1cc(OCc2cc(C(=O)N(Cc3nccn3C)C(C)C)no2)cc(C)c1Cl	-24.3%	?	?	-27.1%[46.1 µM]	11.2µM*
CCN(CC)c1nc(Nc2ccccc2)nc(Oc2ccc(=O)n(C)n2)n1	·	?	·	15.4%	?
COc1cc(/C=C(\C#N)C(=O)Nc2ccc(C)cc2)ccc1OCc1cc(=O)n2nc(C)sc2n1	-6.1%	-3.9%[46.1 µM]	-9.4%	6.0%[46.1 µM]	·
CC[C@@]1(C(=O)OC)N[C@H](CN(C)C(=O)NC(C)C)[C@@H]2C(=O)N(Cc3ccccc3)C(=O)[C@@H]21	-0.6%	·	-0.7%	·	-20.9%
Fc1ccc(N2CCN(Cc3cccn3-c3nnc(N4CCN(C5CCCCC5)CC4)s3)CC2)cc1	-18.8%	·	-17.2%	6.8%[46.1 µM]	·
Clc1ccc2c(N/N=C/c3ccccc3Br)ccnc2c1	-12.9%	?	-21.0%	-1.4%	?
COc1cccc(OC)c1OCCCN1CCC(Cc2ccccc2)CC1	-3.8%	11.2µM*	-13.5%	?	11.2µM*
CSc1ncc(CN2CCCCC2C(=O)Nc2ccc(Oc3ccccc3)nc2)cn1 (configuration not stated)	-11.8%	5.62µM*	-14.1%	-5.0%	?
Cc1ccc(Nc2nc(N)nc(CN3CCN(c4ccccc4)CC3)n2)cc1Cl	·	-41.9%	·	-26.0%	?
CC1=C(C(=O)Nc2ccccc2)C(c2cccs2)n2nc(SCc3ccccc3)nc2N1 (configuration not stated)	3.0%	5.9%[46.1 µM]	-4.9%	19.0%[46.1 µM]	·
O=C(CN1CCN(c2ccc(O)cc2)CC1)Nc1ccccc1C(=O)NCCc1ccccc1	·	·	·	·	12.6µM*
O=C(Nc1ccc(N2CCOCC2)c(Cl)c1)c1ccc(Br)o1	-16.8%	-10.3%	-26.4%	?	10µM*
O=C(c1cnn(-c2ccc(F)cc2)c1-n1cccc1)N1CCN(c2cccc(Cl)c2)CC1	-16.5%	·	-29.0%	3.7%[46.1 µM]	·
CCOC(=O)c1cnc(SCc2ccc(Cl)c(Cl)c2)nc1N1CC1	?	-21.0%	?	?	11.2µM*
CSc1c2c(n(CC3CCCCC3)c1CC(=O)NC1CCCCC1)CCCC2	·	4.6%	·	·	·
O=C(c1cc(-c2ccccc2)on1)N1CCOc2ccc(CN3CCOCC3)cc2C1	-0.1%	·	-13.5%	·	·
COc1ccccc1N1CCN(C(=O)c2c(C)noc2C)CC1	2.0%	27.3%[46.1 µM]	9.8%	21.5%[46.1 µM]	5.8%
Cc1cccc(OCC(=O)Nc2nnc(S(=O)(=O)N3CCc4ccccc43)s2)c1	3.6%[7.34 µM]	·	-3.2%[7.34 µM]	28.1%[46.1 µM]	·
COc1ccc(C)cc1Nc1n[n+](-c2ccccc2)c(-c2c(Cl)cccc2Cl)s1	10µM*	·	?	·	-24.3%[8.37 µM]
